KB-V1 cytotox = kills drug-selected multidrug resistant KB-V1 cells | KB-V1 MDR cells viability, CellTiter-Glo, 72 h | Potency, µM (doses to about 46.1 µM), hits mostly cytotoxic | 3.4% of 400,000 active | AID 1347076; also: nearly all actives have a fitted effect of over 60% in size
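KB-V1, DMEM (no phenol red) + 10% FBS; cpd pin-transferred, titration series; 72 h, 37 degrees C; CellTiter-Glo, luminescence. Data normalized, curve-fit.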
HepG2 tox = counter-screen for TGF-b inhibitors: cytotoxicity in HepG2 cells; HepG2 CAGA-GFP viability, ATP luminescence, 18 h; Potency, µM (titrated, usually from 46.1 µM), hits mostly cytotoxic; 0.76% of 410,000 active; AID 588856
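CellTiter-Glo luminescence gave cytotoxicity after 18 hours at 37 degrees C. The cells were HepG2 CAGA-GFP in 1% FBS DMEM, stimulated with 500 pg/mL TGF-beta after compound addition. %Activity was normalised to no-cell wells (complete cell-killing) and DMSO (no toxicity), and curves were fitted and classified.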
HT1080 IDH1KD tx = kills HT-1080 cells with IDH1 knockdown; HT-1080 IDH1 knockdown viability, ATP luminescence, 48 h; Potency, µM (highest dose often 46.1 µM), usual class: cytotoxic; 2% of 360,000 active
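Using the IDH1-knockdown HT-1080 line run in the same batch and compound series as the NT line, viability after 48 h at 37 °C was determined by CellTiter-Glo luminescence and expressed as % activity.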
HT1080-NT tox = kills 2HG-producing HT-1080-NT fibrosarcoma cells; HT-1080-NT fibrosarcoma viability, CellTiter-Glo ATP luminescence, 48 h; Potency, µM (top dose mostly 46.1 µM), actives largely listed as cytotoxic; 1.6% of 360,000 active; AID 686970;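 also: NT is the 2HG producing partner of a matched IDH1 knockdown line; nearly all actives have a fitted effect of over 55% in size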
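Fibrosarcoma NT cells, 750 per well in 5% FBS RPMI, were exposed to compound for 48 hours. Viability: CellTiter-Glo luminescence.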
KB-3-1 tox = kills parental KB-3-1 adenocarcinoma cells | KB-3-1 viability, CellTiter-Glo ATP luminescence, 72 h | Potency, µM (titrated, usually from 46.1 µM), most hits filed as cytotoxic | 1.4% of 400,000 active | AID 1347075; also: nearly all actives have a fitted effect of over 60% in size
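Multi-concentration cytotoxicity screen in KB-3-1 cells grown in DMEM lacking phenol red with 10% FBS. After 72 h at 37 °C with compound, ATP-dependent luminescence was recorded.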
TGFb SMAD3 inh = TGF-b pathway inhibition. HepG2 CAGA-GFP TGF-b/SMAD3 reporter, GFP fluorescence, 18 h; TGF-beta stimulated, 500 pg/mL final. Potency, µM (highest dose often 46.1 µM), actives largely listed as inhibitors. 1.2% of 410,000 active. AID 588855; also: nearly all actives have a fitted effect of over 65% in size
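TGF-beta reporter screen: HEPG2 CAGA-GFP, 1% FBS, 500 pg/mL TGF-beta final, 18 h; per-cell GFP summed per well; curves fitted and categorized by class.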
Numbers stand for hits; – = inactive; ? = inconclusive; · = no result given. Hits are enriched below; roughly 6.6% of the tested compounds scored in any of these assays. Calls follow the shape of the dose curve; as a rule, active = well fitted curve in the direction sought with a large enough effect; inconclusive = small, poorly fitted or top-dose-only effect, or another doubt; inactive = no such curve, though single readings can be large; an effect the other way counts as inactive or inconclusive.

SMILES | KB-V1 cytotox | HepG2 tox | HT1080 IDH1KD tx | HT1080-NT tox | KB-3-1 tox | TGFb SMAD3 inh
CC(C)CCNC(=S)Nc1ccc([N+](=O)[O-])cc1 | ? | – | ? | ? | ? | ?
O=C1Nc2ccc(Br)cc2C1=C1CCCCC1 | ? | – | 16µM | ? | – | –
CN1CCN(C(=O)Cn2c(-c3cccs3)cc3cc(Cl)ccc32)CC1 | – | – | · | · | – | –
COc1ccc(CNC(=O)c2cnc3sc(N4CCCC4)nn3c2=O)cc1OC | · | – | · | · | · | –
COC(=O)n1c(=O)oc2cc(S(=O)(=O)N3CCCCC3)ccc21 | ? | – | – | – | – | –
Cc1ccc(N=Nc2c(O)n(CN3CCOCC3)c3ccccc23)cc1 | – | – | – | – | – | –
CCCCn1c(=O)nc2n(-c3ccccc3)c3ccccc3cc-2c1=O | 10µM | – | – | – | ? | –
CCN(C(=O)CCc1nc(-c2ccc(C)cc2)no1)c1cccc(Cl)c1 | – | – | · | · | – | 13µM
Cc1ccc(C)c(-n2c3nc(=O)[nH]c(=O)c-3cc3cc([N+](=O)[O-])ccc32)c1 | – | – | 5.2µM | 6.5µM | 23µM | ?
COc1ccc(S(=O)(=O)NN(C)c2nc(C(F)(F)F)nc3ccccc23)cc1 | ? | – | 16.4µM | 20.6µM | ? | –
CCOC(=O)c1nn(-c2ccc(Br)cc2)cc1C(=O)c1cccc2ccccc12 | 12µM | – | ? | – | ? | –
Cc1ccc(-n2ncc3c(NCCCN(C)C)ncnc32)cc1Cl | – | 13µM | · | · | – | ?
CCc1ccc(NC(=O)CC2C(=O)N(c3cccc(OC)c3)C(=O)N2Cc2ccc(F)cc2)cc1 (centres undefined) | · | – | · | · | · | ?
CCOC(=O)c1ccc(NC(=O)NCCOCCn2c(=O)oc3ccccc32)cc1 | – | – | · | · | – | ?
C=CCOc1cccc(C(=O)/C=C2/C(=O)Nc3ccccc32)c1 | – | 10µM | ? | 18µM | ? | 11µM
CCC(C)OC(=O)C[N+](C)(C)CCOC1CC2CCC1(C)C2(C)C (centres undefined) | – | – | – | – | 21µM | –
CNC(=O)COC(=O)/C=C/c1cn(-c2ccccc2)nc1-c1ccc2c(c1)OCCO2 | – | – | – | – | – | –
COc1cc(-c2nc(Cn3nnc(C(=O)Nc4cccc(Cl)c4)c3C)c(C)o2)cc(OC)c1OC | – | – | · | · | – | –
COc1ccc(OC)c(C2CC(=O)Nc3c2c(=O)n(C)c2ncnn32)c1 (centres undefined) | – | – | · | · | – | –
CC[C@]12c3[nH]c4cc(-c5ccco5)ccc4c3CCN1C(=O)[C@@H](CC(=O)NCCc1ccccn1)C[C@@H]2C(=O)N1CCN(C(=O)C2CC2)CC1 | – | – | – | – | – | ?
O=C(CN1CCN(S(=O)(=O)c2ccc(Br)cc2)CC1)Nc1ccccc1F | – | 14µM | – | – | – | –
COc1ccc(NC(=O)CCS(=O)(=O)c2nc(-c3cccs3)cc(C(F)(F)F)n2)cc1 | · | – | · | · | · | 10µM
O=C(Nc1ccc(F)cc1)c1ccc2c(c1)NC(=O)c1ccccc1S2 | – | – | · | · | ? | –
O=C(N=Nc1c(O)n(Cc2ccccc2)c2ccccc12)c1ccc(O)cc1 | 14.6µM | – | – | – | ? | ?
O=C1N(Cc2cccc(Cl)c2)C[C@@H]2C[C@@H](c3cccn3-c3cccnc3)N3CCC[C@@]123 | ? | – | – | – | ? | 16µM
CC(Sc1nc2ccccc2n1C)C(=O)NC(c1ccccc1)c1ccccc1 (centres undefined) | 8.2µM | – | – | – | – | –
COc1ccc(C2Nc3ccc(NC(C)=O)cc3C(=O)N2Cc2cccc(Cl)c2)cc1COc1ccc(NC(C)=O)cc1 (centres undefined) | · | · | – | – | · | ·
COCc1c(C(=O)OCC(=O)N2c3ccccc3NC(=O)C2(C)C)oc2ccccc12 | 16.4µM | – | – | – | – | –

Assay outcomes from PubChem BioAssay.
